Experimental data published in PubChem BioAssay (NCATS).
Results filed as inconclusive are left out. A number with no mark means an inactive call. Active and inactive are the calls of the source. The call rests on the fitted dose curve; in most records, active means well fitted cell-killing curve with a large enough effect; inconclusive means small, poorly fitted or top-dose-only effect; inactive means flat fitted curve, though single readings scatter.

assay: qHTS of pediatric cancer cell lines to identify multiple opportunities for drug repurposing: Primary screen for BT-12 cells (AID 1347101); details: BT-12 viability, CellTiter-Glo luminescence, 48 h; series mostly up to 57.3 µM; activity change, negative = cytotoxic: at the top concentration; further: nearly all actives have a fitted effect of over 25% in size;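 on activity change, negative = cytotoxic: plate controls were DMSO for no effect and bortezomib positive control for full effect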
In short: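 Cells (500-1,000/well) rested 5 h, then received compounds for 48 h; metabolically active cells were measured by CellTiter-Glo luminescence. Final concentrations spanned up to 46 µM (MIPE, 11-point) or 0.59 nM-46 µM (NPC, 8-point) in primary screens, 11-point in follow-ups.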
Potency means the concentration at half of the fitted maximal effect.

| SMILES | Potency | activity change, negative = cytotoxic [%] |
| --- | --- | --- |
| C[C@H]1[C@@H](OC(=O)CCC(=O)O)O[C@@H]2O[C@@]3(C)CC[C@@H]4[C@H](C)CC[C@@H]1[C@@]24OO3 | 1.22 µM (active) |  |
| Cc1cnc(Nc2ccc(CN3CCOCC3)cc2)nc1Nc1cccc(S(=O)(=O)NC(C)(C)C)c1 | 9.68 µM (active) |  |
| COC(=O)[C@@H]1[C@H]2C[C@@H]3c4[nH]c5ccccc5c4CCN3C[C@@H]2CC[C@@H]1O |  | 2.13 |
| C=C(C)[C@@H]1CC[C@]2(C(=O)O)CC[C@]3(C)[C@H](CC[C@@H]4[C@@]5(C)CC[C@H](O)C(C)(C)[C@@H]5CC[C@]43C)[C@@H]12 |  | 1.12 |
| CC(C)C[C@H](NC(=O)[C@@H](NC(=O)c1cccc(-c2ccccc2)n1)[C@@H](C)O)B(O)O | 0.0685 µM (active) |  |
| C[N+](C)([O-])CCNc1ccc(NCC[N+](C)(C)[O-])c2c1C(=O)c1c(O)ccc(O)c1C2=O |  | -4.52 |
| CC(C)(O)CC[C@@H](O)[C@](C)(O)[C@H]1CC[C@@]2(O)C3=CC(=O)[C@@H]4C[C@@H](O)[C@@H](O)C[C@]4(C)[C@@H]3CC[C@]12C |  | -0.458 |
| CCS(=O)(=O)Nc1ccc2[nH]c(O)c(C(=Nc3ccc(CN4CCCCC4)cc3)c3ccccc3)c2c1 | 21.7 µM (active) |  |
| c1coc(CNc2ncnc3nc[nH]c23)c1 |  | -2.73 |
| CCCCOc1ccc(C(=O)Nc2ccc(F)cc2F)cc1 |  | 9.24 |
| CC[C@H]1OC(=O)[C@H](C)[C@@H](O[C@H]2C[C@@](C)(OC)[C@@H](O)[C@H](C)O2)[C@H](C)[C@@H](O[C@@H]2O[C@@H](C)C[C@H](N(C)C)[C@@H]2O)[C@](C)(O)C[C@@H](C)C(=O)[C@H](C)[C@@H](O)[C@]1(C)O |  | 2.83 |
| CCNC(=O)c1cc2c(-c3cc(OCCN4CCCC4)c(Cl)cc3Cl)nc(N)nc2s1 |  | -26.4 |
| Cc1ccc2nc(NCCN)c3ncc(C)n3c2c1 | 34.3 µM (active) |  |
| CC(C)(O)[C@H]1CC[C@@](C)([C@H]2[C@@H](O)C[C@@]3(C)[C@@H]4C[C@H](O[C@@H]5O[C@H](CO)[C@@H](O)[C@H](O)[C@@H]5O)[C@H]5C(C)(C)[C@@H](O[C@@H]6OC[C@@H](O)[C@H](O)[C@@H]6O)CC[C@@]56C[C@@]46CC[C@]23C)O1 |  | 9.49 |
| CC(C(C)N1CC(=O)NC(=O)C1)N1CC(=O)NC(=O)C1 (stereo not drawn) |  | 5.72 |
| CC(=O)OC[C@@H]1O[C@@H](n2ccc(=O)[nH]c2=O)[C@H](OC(C)=O)[C@H]1OC(C)=O |  | 4.49 |
| Cc1cnc(NC(=O)Nc2cc(Br)c(C)cc2OC[C@@H]2CNCCO2)cn1 |  | 4.99 |
| C[C@H](NC(=O)[C@@H](O)c1cc(F)cc(F)c1)C(=O)N[C@@H]1C(=O)N(C)c2ccccc2-c2ccccc21 |  | -5.54 |
| CON=C(C(=O)N[C@@H]1C(=O)N2C(C(=O)O)=C(CSC(=O)c3ccco3)CS[C@H]12)c1csc(N)n1 |  | -7.82 |
| C[C@@]12C[C@@]3(O)O[C@@H](O1)[C@]1(COC(=O)c4ccccc4)[C@@H]3C[C@@]12O[C@@H]1O[C@H](CO)[C@@H](O)[C@H](O)[C@@H]1O |  | 7.28 |
| CC(=O)C1=C(O)C=C2Oc3c(C(C)=O)c(O)c(C)c(O)c3C2(C)C1=O (stereo not drawn) | 1.72 µM (active) |  |
| Nc1ncn([C@@H]2O[C@H](CO)[C@@H](O)[C@@H]2O)c(=O)n1 | 5.44 µM (active) |  |
| C[C@]12C=CC(=O)N[C@@H]1CC[C@H]1[C@H]3CC[C@@H](C(=O)Nc4cc(C(F)(F)F)ccc4C(F)(F)F)[C@@]3(C)CC[C@@H]12 |  | -5.04 |
